# Results: PubChem BioAssay (Tox21)
# Where “and” joins values, the source holds several entries; their conditions need not be identical. Equal values may be shown once. Records with an inconclusive call do not appear. A call without a number means that no potency is given here. More than one record can exist for a structure, and the calls need not agree. Calls of active or inactive are those of the source. Unless noted, the call rests on the fitted dose curve.
# What was measured:
# [1] = Nuclear factor erythroid 2-related factor 2/antioxidant responsive element (Nrf2/ARE) small molecule agonists: qHTS cell viability counter screen in human keratinocytes (AID 1919968; active means well fitted curve in the direction sought with a large enough effect in the repeat runs; an effect the other way counts as inactive or inconclusive; further: nearly all actives have a fitted effect of over 55% in size)
# Procedure, shortened: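 Seed 1,500 KeratinoSens cells per well, then incubate 5 h at 37 C/5% CO2. Add compounds in DMSO and incubate 23 h. Add CellTiter-Fluor, wait 1 h and read fluorescence.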
# [2] = Nuclear factor erythroid 2-related factor 2/antioxidant responsive element (Nrf2/ARE) small molecule agonists: luciferase reporter gene qHTS assay in human keratinocytes (AID 1919969); further: nearly all actives have a fitted effect of over 35% in size; further: potency means the concentration at half of the fitted maximal effect
# [3] = biological target: Gonadotropin-releasing hormone receptor (Homo sapiens) (UniProt P30968); experiment: Human gonadotropin-releasing hormone receptor (GnRHR) small molecule agonists, calcium flux assay in GnRHR-HEK293 cells (AID 1920063); further: nearly all actives have a fitted effect of over 35% in size
# Procedure, shortened: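 Cells: HEK293 stably expressing human GnRHR. Steps: overnight (18 h) culture, 1 h calcium dye loading at 37 C, compound addition, kinetic fluorescence read at 480/540 nm. Each compound tested at 15 concentrations in triplicate.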
# [4] = biological target: KiSS-1 receptor (Homo sapiens) (UniProt Q969F8); experiment: Human kisspeptin (KISS1R) small molecule agonists, calcium flux assay in KISS1R-HEK293 cells (AID 1920064; active means well fitted curve in the direction sought with a large enough effect in the repeat runs; an effect the other way counts as inactive or inconclusive)
# Procedure, shortened: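 Cells plated and incubated 18 h; dye added, 1 h at 37 C; compounds in DMSO pinned in; signal read at 480/540 nm every second for 3 min. Each compound tested at 15 concentrations in triplicate.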
# [5] = G protein-coupled receptor (GPCR) small molecule agonists, calcium flux assay: HEK293 wild type cell line counter screen (AID 1920065)
# Procedure, shortened: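 Counter-screen of the Tox21 10K library for non-specific calcium release: dye-loaded cells received compounds in DMSO and were monitored by kinetic fluorescence (480/540 nm, 3 min). Fifteen concentrations, run in triplicate.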
# [6] = p53 small molecule agonists, cell-based qHTS assay with human liver microsomes: qHTS cell viability counter screen (AID 1963579); further: nearly all actives have a fitted effect of over 45% in size; further: potency means the concentration at half of the fitted maximal effect
# Procedure, shortened: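 Luminescent CellTiter-Glo read-out, 30 min at room temperature, gauged cytotoxicity in p53RE-bla cells exposed 16 h at 37 C to DMSO-dissolved compounds with metabolic activation by human liver microsomes and NADPH, each 0.5 mg/mL final.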
# [7] = p53 small molecule agonists, cell-based qHTS assay with rat liver microsomes: qHTS cell viability counter screen (AID 1963580); further: nearly all actives have a fitted effect of over 45% in size
# Procedure, shortened: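 In HCT-116 cells carrying a p53 response element-bla reporter, compounds were metabolically activated in situ by rat liver microsomes with NADPH over 16 h. Cell ATP content then served as the cytotoxicity measure.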
# [8] = p53 small molecule agonists, cell-based qHTS assay: qHTS cell viability counter screen (AID 1963581); further: nearly all actives have a fitted effect of over 45% in size
# Procedure, shortened: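 Cells: HCT-116 with p53 response element-driven beta-lactamase. Treatment: 16 h, 37 C, compounds in DMSO. Read: CellTiter-Glo luminescence after 30 min RT.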
# [9] = biological target: 5-hydroxytryptamine receptor 2A (Homo sapiens) (UniProt P28223); experiment: 5-hydroxytryptamine receptor 2A (HTR2A) small molecule antagonists, cell-based qHTS assay (AID 1963586); further: nearly all actives have a fitted effect of over 45% in size
# Procedure, shortened: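 Antagonist-mode intracellular calcium assay: DOI (4 nM) added after 5 min compound pre-incubation at room temperature to dye-loaded HTR2A-CHO cells. Fluorescence followed for 3 min, sampled every second.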
# [10] = biological target: 5-hydroxytryptamine receptor 2A (Homo sapiens) (UniProt P28223); experiment: 5-hydroxytryptamine receptor 2A (HTR2A) small molecule agonists, cell-based qHTS assay (AID 1963587); further: nearly all actives have a fitted effect of over 30% in size; further: potency means the concentration at half of the fitted maximal effect
# Procedure, shortened: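 HTR2A-CHO cells, plated 18 h at 37 C/5% CO2, dye-loaded 1 h at 37 C; compounds in DMSO added by pin tool (agonist mode). Intracellular calcium flux read as kinetic fluorescence on FDSS over 2 min at 1 s intervals.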
# [11] = biological target: Muscarinic acetylcholine receptor M1 (Homo sapiens) (UniProt P11229); experiment: Cholinergic receptor muscarinic 1 (CHRM1) small molecule antagonists, cell-based qHTS assay (AID 1963588); further: nearly all actives have a fitted effect of over 40% in size
# Procedure, shortened: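 CHRM1-CHO calcium-flux assay, antagonist mode. Cells were seeded 18 h, dye-loaded 1 h at 37 C and given compound for 5 min at RT, then acetylcholine was added at 50nM. FDSS fluorescence was read 3 min; 15 concentrations, three runs.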
# [12] = cAMP Responsive Elements (CRE) small molecule agonists, cell-based qHTS assay (AID 1963590)
# Procedure, shortened: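 Agonist mode qHTS in CRE-bla HEK 293T cells: compounds dosed from DMSO for 3 h at 37 C/5% CO2, followed by LiveBLAzer B/G FRET substrate for 2 h at room temperature.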
# [13] = cAMP Responsive Elements (CRE) small molecule antagonists, cell-based qHTS assay (AID 1963591; active means well fitted inhibition curve with a large enough effect in the signal ratio in the repeat runs, not every such curve was filed as active; the % refers to the signal ratio)
# Procedure, shortened: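 Antagonist mode: test compounds are co-incubated with the adenylyl cyclase activator NKH477 (0.25 uM final) on CRE-bla HEK293T cells for 3 h at 37 °C, followed by LiveBLAzer substrate loading.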
# [14] = biological target: Beta-2 adrenergic receptor (Homo sapiens) (UniProt P07550); experiment: Adrenergic beta2 receptor (ADRB2) small molecule antagonists, cell-based qHTS assay (AID 1963592); further: series mostly up to about 92 µM; nearly all actives have a fitted effect of over 50% in size
# Procedure, shortened: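 Cells (CHO, stable ADRB2 overexpression) incubated 18-20hr at 37C; compounds added from DMSO; agonist mix (1nM isoproterenol, 100uM IBMX, 25uM Ro-20-1724) added; 0.5hr RT; d2-cAMP and anti-cAMP-cryptate added; 1hr RT; 665/615 nm read.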
# [15] = biological target: Beta-2 adrenergic receptor (Homo sapiens) (UniProt P07550); experiment: Adrenergic beta2 receptor (ADRB2) small molecule agonists, cell-based qHTS assay (AID 1963593);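 further: CHO cells stably overexpressing human ADRB2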
# Procedure, shortened: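 CHO cells stably over-expressing ADRB2 were plated overnight at 37C, then dosed with compounds plus a stimulation mix containing 100uM IBMX and 25uM Ro-20-1724 for 0.5hr at room temperature. cAMP was measured by HTRF competition, 1hr.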
# [16] = biological target: D(2) dopamine receptor (Homo sapiens) (UniProt P14416); experiment: Dopamine D2 receptor (DRD2) small molecule agonists, cell-based qHTS assay (AID 1963594); further: nearly all actives have a fitted effect of over 35% in size
# Procedure, shortened: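 HEK293 cells stably expressing DRD2 were cultured 24 h at 37 C, then given Ro20-1724 (0.1 mM final) and compounds for 10 min at room temperature. NKH477 (200nM) was then added for 30 min. cAMP was read by HTRF.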
# [17] = biological target: D(2) dopamine receptor (Homo sapiens) (UniProt P14416); experiment: Dopamine D2 receptor (DRD2) small molecule antagonists, cell-based qHTS assay (AID 1963595; active means well fitted inhibition curve with a large enough effect in the signal ratio in the repeat runs, with a control signal flat; the % refers to the signal ratio)
# Procedure, shortened: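 Stable D2 receptor HEK293 line, 24 h after seeding. Compound preincubated 10 min, then quinpirole (12 nM) with forskolin analogue NKH477 (200 nM), 30 min, room temperature. Detection by time-resolved FRET of cAMP.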
# [18] = biological target: Muscarinic acetylcholine receptor M1 (Homo sapiens) (UniProt P11229); experiment: Cholinergic receptor muscarinic 1 (CHRM1) small molecule agonists, cell-based qHTS assay (AID 1963589); further: nearly all actives have a fitted effect of over 35% in size
# Procedure, shortened: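 Agonist-mode qHTS in CHO cells stably carrying human muscarinic M1. Intracellular calcium is tracked by fluorescence every second after compound transfer; each compound runs at 15 concentrations in three independent runs.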
# [19] = p53 small molecule agonists, cell-based qHTS assay (AID 1963582; active means well fitted activation curve with a large enough effect in the signal ratio in the repeat runs, not every such curve was filed as active; the % refers to the signal ratio)
# Procedure, shortened: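 Quantitative HTS in p53RE-bla cells: after a 5 h settling period, compounds delivered in DMSO were left on cells for 16 h at 37 C, and reporter induction was measured as fluorescence following 2 h substrate loading.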
# [20] = p53 small molecule agonists, cell-based qHTS assay with rat liver microsomes (AID 1963578)
# Procedure, shortened: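 Rat liver microsome activation: microsomes 0.5 mg/mL, NADPH 0.5 mg/mL final; p53RE-bla cells, 16 h 37 C; LiveBLAzer readout, 2 h RT dark.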
# Sequence of Beta-2 adrenergic receptor (Homo sapiens) (P07550 whole entry, looked up): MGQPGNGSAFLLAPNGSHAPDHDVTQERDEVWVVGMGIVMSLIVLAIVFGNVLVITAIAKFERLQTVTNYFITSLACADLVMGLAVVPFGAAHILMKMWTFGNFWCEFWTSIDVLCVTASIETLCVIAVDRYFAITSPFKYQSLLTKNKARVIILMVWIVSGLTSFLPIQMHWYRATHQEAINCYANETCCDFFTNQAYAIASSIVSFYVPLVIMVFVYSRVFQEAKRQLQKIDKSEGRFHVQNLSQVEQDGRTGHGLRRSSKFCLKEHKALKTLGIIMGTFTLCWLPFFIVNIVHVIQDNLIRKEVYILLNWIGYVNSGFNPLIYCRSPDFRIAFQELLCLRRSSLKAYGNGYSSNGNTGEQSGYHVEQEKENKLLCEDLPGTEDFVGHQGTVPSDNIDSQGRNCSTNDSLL
# Sequence of Gonadotropin-releasing hormone receptor (Homo sapiens) (P30968 whole entry, looked up): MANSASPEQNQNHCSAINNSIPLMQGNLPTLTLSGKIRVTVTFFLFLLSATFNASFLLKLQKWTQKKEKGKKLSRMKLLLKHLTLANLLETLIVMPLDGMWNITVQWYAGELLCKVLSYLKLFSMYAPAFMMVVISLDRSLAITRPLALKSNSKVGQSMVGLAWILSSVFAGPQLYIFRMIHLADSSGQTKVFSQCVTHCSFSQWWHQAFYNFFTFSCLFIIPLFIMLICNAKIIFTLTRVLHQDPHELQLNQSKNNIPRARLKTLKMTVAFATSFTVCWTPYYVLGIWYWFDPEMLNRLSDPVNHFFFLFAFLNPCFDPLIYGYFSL
# Sequence of 5-hydroxytryptamine receptor 2A (Homo sapiens) (P28223 whole entry, looked up): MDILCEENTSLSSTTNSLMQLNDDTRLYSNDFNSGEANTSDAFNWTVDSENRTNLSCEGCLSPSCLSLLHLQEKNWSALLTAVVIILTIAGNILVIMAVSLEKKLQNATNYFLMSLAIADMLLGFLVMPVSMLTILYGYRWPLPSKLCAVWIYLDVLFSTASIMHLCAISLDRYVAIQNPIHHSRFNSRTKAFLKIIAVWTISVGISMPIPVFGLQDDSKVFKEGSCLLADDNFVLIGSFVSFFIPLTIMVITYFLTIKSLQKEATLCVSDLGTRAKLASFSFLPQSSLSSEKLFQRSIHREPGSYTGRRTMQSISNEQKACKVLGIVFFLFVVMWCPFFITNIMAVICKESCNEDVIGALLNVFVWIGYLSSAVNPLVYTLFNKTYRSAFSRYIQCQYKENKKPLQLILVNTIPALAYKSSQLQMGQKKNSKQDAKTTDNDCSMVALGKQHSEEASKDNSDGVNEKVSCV
# Sequence of D(2) dopamine receptor (Homo sapiens) (P14416 whole entry, looked up): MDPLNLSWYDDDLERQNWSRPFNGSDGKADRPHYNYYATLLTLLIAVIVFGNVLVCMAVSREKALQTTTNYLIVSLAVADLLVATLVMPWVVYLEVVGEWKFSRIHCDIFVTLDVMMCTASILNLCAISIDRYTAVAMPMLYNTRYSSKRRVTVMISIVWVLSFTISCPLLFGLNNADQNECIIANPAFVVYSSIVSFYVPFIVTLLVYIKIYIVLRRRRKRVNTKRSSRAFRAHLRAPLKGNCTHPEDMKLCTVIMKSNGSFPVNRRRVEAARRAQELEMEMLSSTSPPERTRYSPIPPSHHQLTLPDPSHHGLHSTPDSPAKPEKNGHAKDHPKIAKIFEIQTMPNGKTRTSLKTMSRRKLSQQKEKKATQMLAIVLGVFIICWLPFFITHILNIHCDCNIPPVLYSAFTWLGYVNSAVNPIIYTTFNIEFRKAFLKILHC
# Sequence of Muscarinic acetylcholine receptor M1 (Homo sapiens) (P11229 whole entry, looked up): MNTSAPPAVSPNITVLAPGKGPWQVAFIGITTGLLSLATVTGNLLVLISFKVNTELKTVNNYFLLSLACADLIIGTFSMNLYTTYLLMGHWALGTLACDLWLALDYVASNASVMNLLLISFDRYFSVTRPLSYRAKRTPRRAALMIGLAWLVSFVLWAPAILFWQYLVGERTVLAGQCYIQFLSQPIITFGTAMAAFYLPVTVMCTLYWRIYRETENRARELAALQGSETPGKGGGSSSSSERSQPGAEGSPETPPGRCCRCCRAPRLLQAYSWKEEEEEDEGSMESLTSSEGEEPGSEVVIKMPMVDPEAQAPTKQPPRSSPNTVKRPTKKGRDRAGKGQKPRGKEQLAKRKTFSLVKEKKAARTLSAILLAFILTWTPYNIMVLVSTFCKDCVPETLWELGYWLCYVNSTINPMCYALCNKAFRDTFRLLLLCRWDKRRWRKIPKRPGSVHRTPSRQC
# Sequence of KiSS-1 receptor (Homo sapiens) (Q969F8 whole entry, looked up): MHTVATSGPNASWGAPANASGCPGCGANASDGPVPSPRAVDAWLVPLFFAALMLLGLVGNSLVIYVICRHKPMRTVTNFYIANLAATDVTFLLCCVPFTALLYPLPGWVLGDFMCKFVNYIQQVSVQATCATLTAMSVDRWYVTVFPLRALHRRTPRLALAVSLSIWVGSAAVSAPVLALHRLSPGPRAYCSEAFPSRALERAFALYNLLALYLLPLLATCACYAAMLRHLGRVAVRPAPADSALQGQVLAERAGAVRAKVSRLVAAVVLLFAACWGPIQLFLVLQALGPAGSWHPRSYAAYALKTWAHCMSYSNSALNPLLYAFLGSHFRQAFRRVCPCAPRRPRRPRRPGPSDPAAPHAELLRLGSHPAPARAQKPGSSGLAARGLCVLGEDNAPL
SMILES,Potency [1],Potency [2],Potency [3],Potency [4],Potency [5],Potency [6],Potency [7],Potency [8],Potency [9],Potency [10],Potency [11],Potency [12],Potency [13],Potency [14],Potency [15],Potency [16],Potency [17],Potency [18],Potency [19],Potency [20]
CC1C=[C-]C=C1.[C-]#[O+].[C-]#[O+].[C-]#[O+].[Mn],inactive,inactive,inactive,inactive,inactive,inactive,inactive,inactive,inactive,inactive,inactive,inactive,inactive,inactive,inactive,inactive,inactive,–,–,–
O=C(O)CCl,inactive,inactive,inactive,inactive,inactive,inactive,inactive,inactive,inactive,inactive,inactive,inactive,inactive,inactive,inactive,inactive,inactive,inactive,–,–
O=S(=O)(O)OOS(=O)(=O)O,inactive,inactive,inactive,inactive,inactive,inactive,inactive,inactive,inactive,inactive,inactive,inactive,inactive,inactive,inactive,inactive,inactive,inactive,–,–
CCOP(=S)(OCC)SCn1c(=O)oc2cc(Cl)ccc21,inactive,32.9 µM (active) and 61.1 µM (active),inactive,inactive,inactive,inactive,–,inactive,inactive,inactive,inactive,–,–,inactive,–,inactive,inactive,–,inactive,–
CC(C)c1ccc(OP(=O)(Oc2ccc(C(C)C)cc2)Oc2ccc(C(C)C)cc2)cc1,inactive,61.6 µM (active) and inactive and 30.6 µM (active),inactive,inactive,inactive,–,inactive,inactive,inactive,inactive,inactive,–,inactive,inactive,–,inactive,inactive,inactive,–,–
COc1ccc(N)cc1N,inactive,25.1 µM (active) and 33 µM (active),inactive,inactive,inactive,inactive,inactive,inactive,–,22.6 µM (active) and inactive,–,–,–,–,inactive,inactive,inactive,inactive,–,–
CCCCCC[n+]1ccccc1,inactive,69.2 µM (active) and 69 µM (active) and inactive,inactive,inactive,inactive,11.6 µM (active) and 9.19 µM (active) and inactive,inactive,inactive,–,–,–,inactive,inactive,inactive,inactive,inactive,inactive,inactive,–,–
C=CCc1ccc(OC)cc1,inactive,inactive,inactive,inactive,inactive,–,inactive,inactive,inactive,inactive,inactive,inactive,inactive,–,–,inactive,inactive,inactive,–,–
CC[N+]1(C)CCCC1,inactive,70.3 µM (active) and inactive,inactive,inactive,inactive,41.8 µM (active) and inactive,–,inactive,–,inactive,inactive,inactive,inactive,inactive,–,inactive,inactive,inactive,–,–
CNC(=O)Oc1ccccc1C1OCCO1,inactive,inactive,inactive,inactive,–,inactive,inactive,inactive,inactive,inactive,inactive,inactive,inactive,inactive,inactive,inactive,inactive,inactive,inactive,inactive
OC[C@@H](O)[C@H]1O[C@@H]2O[C@H](C(Cl)(Cl)Cl)O[C@@H]2[C@H]1O,inactive,inactive,inactive,inactive,inactive,–,inactive,inactive,inactive,inactive,inactive,inactive,inactive,inactive,–,–,inactive,inactive,–,–
C#CCN(C)[C@H](C)Cc1ccccc1,inactive,inactive,inactive,inactive,inactive,inactive,inactive,–,–,–,–,inactive,inactive,inactive,inactive,–,inactive,–,–,–
O=[N+]([O-])c1ccc(Cl)c(Cl)c1,inactive,inactive,inactive,inactive,inactive,inactive,inactive,inactive,–,inactive,inactive,inactive,inactive,inactive,–,inactive,inactive,inactive,–,–
O=C/C(Cl)=C(/Cl)C(=O)O,inactive,68.5 µM (active) and 68.6 µM (active),inactive,inactive,inactive,–,inactive,inactive,inactive,inactive,inactive,inactive,inactive,inactive,inactive,inactive,inactive,inactive,–,–
O=C(NC(=O)c1c(F)cccc1F)Nc1ccc(Cl)cc1,inactive,inactive,inactive,inactive,inactive,inactive,inactive,inactive,inactive,inactive,–,inactive,inactive,inactive,inactive,inactive,inactive,inactive,–,–
CC(=O)C=C(C)C,inactive,inactive,inactive,inactive,inactive,inactive,inactive,–,inactive,inactive,inactive,inactive,–,inactive,inactive,inactive,inactive,inactive,–,–
CCNCC,inactive,inactive,inactive,inactive,inactive,inactive,–,inactive,inactive,inactive,inactive,inactive,inactive,inactive,inactive,inactive,inactive,inactive,–,–
